{"source": "PubChem BioAssay (NCATS)", "note": "Results filed as inconclusive are left out. Where a call stands in place of a potency, no number is given. Values without a mark were called inactive. Activity calls are given as the source filed them. Calls come from the whole dose curve; as a rule, active = well fitted inhibition curve with a large enough effect; inconclusive = small, poorly fitted or top-dose-only effect; inactive = no such curve, though single readings can be large or run the other way. Potency is the fitted concentration of half-maximal effect.", "data": [{"experiment": "Primary fluorescence-based thiol-reactive (MSTI) qHTS assay for identification of artifact compounds. (AID 1845221); note: nearly all actives have a fitted effect of over 65% in size;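 for activity change, negative = thiol reactive: thiol-reactive compounds lower the probe fluorescence signal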", "conditions": "MSTI thiol-reactivity probe, 1 h; series mostly up to 53.8 µM", "outline": "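A multi-concentration qHTS design tested compounds against 4 uM MSTI, pH 7.4 phosphate-buffered saline. Plates were protected from light for 1 h at room temperature before imaging fluorescence.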", "values": [{"smiles": "COc1ccc(-c2csc(NC(=O)[C@H]3CCCCN3S(=O)(=O)c3ccc(C)cc3)n2)cc1", "Potency": "inactive"}, {"smiles": "O=C(O)C1=CO[C@@H](O[C@@H]2O[C@H](CO)[C@@H](O)[C@H](O)[C@H]2O)[C@@H]2C(CO)=CC[C@H]12", "Potency": "inactive"}, {"smiles": "C=C1C(=O)O[C@H]2/C=C(/C)[C@@H](OC(C)=O)C/C=C(\\C)C[C@@H](OC(=O)/C(=C/C)COC(=O)/C(=C/C)CO)[C@@H]12", "Potency": "inactive"}, {"smiles": "Oc1ccc(-c2cnc3ccc(NCc4ccco4)nn23)cc1", "Potency": "5.97 µM (active)"}, {"smiles": "COC(=O)c1cc2c(C(F)(F)F)cc(-c3ccccc3)cc2n1O", "Potency": "2.67 µM (active)"}, {"smiles": "COc1cc(OC)c2c(=O)[nH]c(-c3cc(C)c(OCCO)c(C)c3)nc2c1", "Potency": "inactive"}, {"smiles": "C=C1C(=O)OC2C1CCC1(C)C(O)CC=C(C)C21", "note": "(centres undefined)", "Potency": "11.9 µM (active)"}, {"smiles": "CO[C@H]1[C@@H](O)[C@H](O[C@H]2CC[C@@]3(C)C(CCC4C3CC[C@]35COC6(COC(=O)C6)C3CCC45O)C2)O[C@@H](C)[C@@H]1OC1OC(CO)C(OC2OC(CO)C(O)C(O)C2O)C(O)C1O", "note": "(some centres undefined)", "activity change, negative = thiol reactive": "77.5% [at 11.5 µM]"}, {"smiles": "Fc1ccc(-c2cncc(CN3CCN(c4cccc5c4OCCO5)CC3)c2)cc1", "Potency": "inactive"}, {"smiles": "CC(C)C[C@H](C(=O)O)c1cc(-c2ccc(C(F)(F)F)cc2)cc(-c2ccc(C(F)(F)F)cc2)c1", "Potency": "inactive"}, {"smiles": "COc1cc(/C=C2\\CC[C@H]3COC[C@@H](c4cc(F)c(F)c(F)c4)N3C2=O)ccc1-n1cnc(C)c1", "Potency": "inactive"}, {"smiles": "CC(C)(CNC(=O)c1cccc(-c2noc(C(F)(F)F)n2)c1)c1coc(-c2ccccc2)n1", "Potency": "inactive"}, {"smiles": "C=C1CC[C@@H]2[C@](C)(CO)[C@H](O)CC[C@@]2(C)[C@@H]1CC(=O)C1=CCOC1=O", "Potency": "inactive"}, {"smiles": "O=C(Nc1ccc(C(O)(C(F)(F)F)C(F)(F)F)cc1)c1ccc(C(F)(F)F)cc1", "Potency": "inactive"}, {"smiles": "COC1=CC(=O)O/C1=C(/OC)[C@@H]1O[C@H]1c1ccccc1", "Potency": "inactive"}, {"smiles": "COc1ccc(C2(N(C)C(=O)c3ccc(NC(=O)c4ccco4)cc3)CCOCC2)cc1", "Potency": "inactive"}, {"smiles": "C[C@@H]1CC[C@]2(C(=O)O)CC[C@]3(C)C(=CCC4[C@@]5(C)CC[C@H](O)[C@](C)(C(=O)O)C5CC[C@]43C)C2[C@]1(C)O", "note": "(some centres undefined)", "Potency": "inactive"}, {"smiles": "CN(C)c1ccnc2sc3c(=O)n(N4CCCCCC4)cnc3c12", "Potency": "inactive"}, {"smiles": "COCCCNC(=O)c1ccc(Cn2c(=O)c3ccccc3n(Cc3ccc(C(C)C)cc3)c2=O)cc1", "Potency": "inactive"}, {"smiles": "O=C(Nc1ccc(Cl)cc1)c1ccccc1NCc1ccncc1", "Potency": "inactive"}, {"smiles": "C[C@@H]1C[C@H]2O[C@@]3(O[C@@H]2C(C)(C)O)C(O)[C@@]2(C)C4CCC5C(C)(C)[C@@H](O[C@H]6OC[C@H](O)[C@@H](O)[C@@H]6O)CC[C@@]56C[C@@]46CC[C@]2(C)C13", "note": "(some centres undefined)", "Potency": "inactive"}, {"smiles": "CC(=O)C=C=C1C(C)(C)CC(O)CC1(C)O[C@@H]1O[C@H](CO[C@H]2OC[C@](O)(CO)[C@H]2O)[C@@H](O)[C@H](O)[C@H]1O", "note": "(some centres undefined)", "Potency": "5.19 µM (active)"}, {"smiles": "Nc1ncnc2c1c(-c1ccc(Cl)cc1)nn2-c1cccc(-c2cnnn2Cc2cccc(-c3ccccc3)c2)c1", "Potency": "inactive"}, {"smiles": "Cc1nc(C(=O)N2CCC[C@H]2Cc2nnc(-c3ccccc3)o2)c(-c2ccccc2F)s1", "Potency": "inactive"}, {"smiles": "COc1cc2ncnc(Nc3cccc(I)c3)c2cc1OC", "Potency": "inactive"}, {"smiles": "C=C1C(=O)O[C@@H]2[C@H]1CC(=O)[C@H](C)[C@@](O)(C(=O)/C=C/C)[C@H]2OC(=O)C(C)CC", "note": "(some centres undefined)", "Potency": "inactive"}, {"smiles": "CCC(CC)(NC(=O)C(C)C)C(=O)N[C@@H](CCCN=C(N)N)C(=O)NC1(C(=O)NC(c2ccc(F)cc2)c2ccc(F)cc2)CCCC1", "Potency": "inactive"}, {"smiles": "C=C1CCC2C(C)(C)CCCC2(C)C1CC/C(C)=C\\CO", "note": "(centres undefined)", "Potency": "inactive"}, {"smiles": "CCc1ccccc1OC[C@@H](O)CN[C@H]1CCCc2ccccc21", "Potency": "inactive"}, {"smiles": "COc1cc(-c2nc(N[C@H](CO)Cc3ccccc3)ccc2C(=O)NCCOc2ccccc2)cc(OC)c1OC", "Potency": "inactive"}, {"smiles": "CC(C)(C)Sc1c(CC(C)(C)C(=O)O)n(Cc2ccc(Cl)cc2)c2ccc(OCc3ccc4ccccc4n3)cc12", "Potency": "inactive"}, {"smiles": "CC(=O)O[C@H]1CC2C(COC(=O)CC(C)C)=CO[C@@H](OC(=O)CC(C)C)C2[C@]12CO2", "note": "(some centres undefined)", "Potency": "inactive"}, {"smiles": "O=C1COc2nccc(-c3ccccc3F)c2CN1Cc1cc(C(F)(F)F)cc(C(F)(F)F)c1", "Potency": "inactive"}, {"smiles": "CC(C)(O)c1ccn2c(-c3ccc(F)c(-c4ccc(F)cc4C#N)c3)cnc2c1F", "Potency": "inactive"}, {"smiles": "C[C@@H](Nc1ncnc2[nH]c(-c3ccc(O)cc3)cc12)c1ccccc1", "Potency": "1.34 µM (active)"}, {"smiles": "Cc1csc(N(C(=O)CSc2ccc(-c3ccccc3)nn2)C2CC2)n1", "Potency": "inactive"}, {"smiles": "CC12CCC(OC3OC(CO)C(O)C(O)C3OC3OC(CO)C(O)C(O)C3O)CC1CCC1C2CCC2(C)/C(=C3/COC(=O)C3)CCC12O", "note": "(centres undefined)", "Potency": "inactive"}, {"smiles": "CCOc1nc(NC(=O)Cc2cc(OC)ccc2OC)cc(N)c1C#N", "Potency": "inactive"}, {"smiles": "C/C(=C\\CO[C@@H]1O[C@H](CO[C@H]2OC[C@](O)(CO)[C@H]2O)[C@@H](O)[C@H](O)[C@H]1O)C(C)(C)O", "Potency": "inactive"}]}]}
